Among the data in ChEMBL document CHEMBL1961873, “Compounds: GSK PKIS; Assays: Nanosyn kinase panel” (2012) are inhibition values, retold here.

Experiment [1] deals with Serine/threonine-protein kinase pim-2 (Homo sapiens) (UniProt Q9P1W9). To be noted: at 1 µM.
In experiment [2] the target is Serine/threonine-protein kinase pim-3 (Homo sapiens) (UniProt Q86V86). To be noted: at 0.1 µM.
The target is the same in experiment [3]. To be noted: at 1 µM.
Experiment [4] has as its target T1, MAP kinase-activated protein kinase 5 (Homo sapiens) (UniProt Q8IW41).
T1 sequence (whole entry): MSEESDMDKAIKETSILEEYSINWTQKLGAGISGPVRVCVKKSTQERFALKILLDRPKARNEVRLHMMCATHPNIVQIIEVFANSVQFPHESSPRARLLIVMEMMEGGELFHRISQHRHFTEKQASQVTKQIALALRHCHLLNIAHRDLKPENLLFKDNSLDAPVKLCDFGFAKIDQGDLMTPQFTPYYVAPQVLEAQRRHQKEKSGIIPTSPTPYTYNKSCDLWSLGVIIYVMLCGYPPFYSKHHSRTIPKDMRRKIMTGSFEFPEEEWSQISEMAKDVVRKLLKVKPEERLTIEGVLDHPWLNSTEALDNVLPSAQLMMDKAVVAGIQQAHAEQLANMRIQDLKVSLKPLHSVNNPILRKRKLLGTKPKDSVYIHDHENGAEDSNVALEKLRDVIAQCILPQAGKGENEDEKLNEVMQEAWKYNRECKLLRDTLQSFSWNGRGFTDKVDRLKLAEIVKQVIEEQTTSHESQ
The note with it: at 0.1 µM.

In experiment [5] the target is T1, MAP kinase-activated protein kinase 5 (Homo sapiens). The note with it: at 1 µM.
Experiment [6] addresses Serine/threonine-protein kinase SIK1 (Homo sapiens) (UniProt P57059). To be noted: at 0.1 µM.
Experiment [7] shares this target. To be noted: at 1 µM.
The target of experiment [8] is Serine/threonine-protein kinase SIK2 (Homo sapiens) (UniProt Q9H0K1). To be noted: at 0.1 µM.
For experiment [9] the target is unchanged. The note with it: at 1 µM.
The target in experiment [10] is T2, Serine/threonine-protein kinase TBK1 (Homo sapiens) (UniProt Q9UHD2).
T2 sequence (whole entry): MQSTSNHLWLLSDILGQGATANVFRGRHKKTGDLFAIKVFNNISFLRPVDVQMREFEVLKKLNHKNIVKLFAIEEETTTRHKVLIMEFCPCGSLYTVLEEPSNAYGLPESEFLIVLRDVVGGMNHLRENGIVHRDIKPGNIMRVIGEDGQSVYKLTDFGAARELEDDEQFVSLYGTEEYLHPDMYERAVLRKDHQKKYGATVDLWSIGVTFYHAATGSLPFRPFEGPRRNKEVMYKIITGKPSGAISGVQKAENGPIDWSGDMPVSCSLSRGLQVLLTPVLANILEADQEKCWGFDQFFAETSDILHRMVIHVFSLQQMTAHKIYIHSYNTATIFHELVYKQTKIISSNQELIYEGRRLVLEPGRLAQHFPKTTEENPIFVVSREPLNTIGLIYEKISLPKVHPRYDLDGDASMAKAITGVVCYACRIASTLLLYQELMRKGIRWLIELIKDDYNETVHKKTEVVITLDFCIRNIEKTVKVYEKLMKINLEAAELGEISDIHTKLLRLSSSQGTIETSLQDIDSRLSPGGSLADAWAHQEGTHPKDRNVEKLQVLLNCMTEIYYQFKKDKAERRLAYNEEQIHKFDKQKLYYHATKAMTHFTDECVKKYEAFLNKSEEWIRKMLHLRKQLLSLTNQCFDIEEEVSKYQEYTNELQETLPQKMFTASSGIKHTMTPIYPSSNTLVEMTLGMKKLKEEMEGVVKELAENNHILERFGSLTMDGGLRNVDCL
The note with it: at 0.1 µM.

Experiment [11] deals with T2, Serine/threonine-protein kinase TBK1 (Homo sapiens). To be noted: at 1 µM.
Experiment [12] deals with T3, Testis-specific serine/threonine-protein kinase 1 (Homo sapiens) (UniProt Q9BXA7).
T3 sequence (whole entry): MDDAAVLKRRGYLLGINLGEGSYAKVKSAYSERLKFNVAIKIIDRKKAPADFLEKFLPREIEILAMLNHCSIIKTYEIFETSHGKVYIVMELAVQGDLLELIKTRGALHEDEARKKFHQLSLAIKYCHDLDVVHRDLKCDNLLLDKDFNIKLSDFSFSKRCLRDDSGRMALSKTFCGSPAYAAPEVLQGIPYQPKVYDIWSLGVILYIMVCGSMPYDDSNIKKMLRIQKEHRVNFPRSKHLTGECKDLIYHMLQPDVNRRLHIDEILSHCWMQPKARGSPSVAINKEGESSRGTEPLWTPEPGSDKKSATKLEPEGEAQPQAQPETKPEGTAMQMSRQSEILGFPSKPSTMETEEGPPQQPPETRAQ
To be noted: at 0.1 µM.

Experiment [13] concerns the target T3, Testis-specific serine/threonine-protein kinase 1 (Homo sapiens). The note with it: at 1 µM.
The target of experiment [14] is T4, Testis-specific serine/threonine-protein kinase 2 (Homo sapiens) (UniProt Q96PF2).
T4 sequence (whole entry): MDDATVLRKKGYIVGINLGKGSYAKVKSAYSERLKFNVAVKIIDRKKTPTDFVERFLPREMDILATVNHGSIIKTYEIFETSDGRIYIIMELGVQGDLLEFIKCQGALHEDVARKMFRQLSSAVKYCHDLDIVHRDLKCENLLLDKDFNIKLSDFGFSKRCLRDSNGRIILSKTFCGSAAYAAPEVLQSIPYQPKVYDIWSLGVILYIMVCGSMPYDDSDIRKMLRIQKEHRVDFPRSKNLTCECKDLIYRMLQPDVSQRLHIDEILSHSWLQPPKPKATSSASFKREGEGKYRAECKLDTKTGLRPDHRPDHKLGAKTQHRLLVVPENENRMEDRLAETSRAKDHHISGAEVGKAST
To be noted: at 0.1 µM.

The target of experiment [15] is T4, Testis-specific serine/threonine-protein kinase 2 (Homo sapiens). To be noted: at 1 µM.
The target of experiment [16] is Casein kinase I isoform alpha (Homo sapiens) (UniProt P48729). The note with it: at 0.1 µM.
For experiment [17] the target is unchanged. To be noted: at 1 µM.
The target in experiment [18] is Casein kinase I isoform gamma-1 (Homo sapiens) (UniProt Q9HCP0). To be noted: at 0.1 µM.
The target is the same in experiment [19]. To be noted: at 1 µM.
For experiment [20], the target named is Casein kinase I isoform gamma-2 (Homo sapiens) (UniProt P78368). To be noted: at 0.1 µM.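 Further: values are mean inhibition figures reported as part of the GSK PKIS dataset.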
Chain of Casein kinase I isoform gamma-2 (Homo sapiens) (P78368 whole entry, looked up, canonical isoform): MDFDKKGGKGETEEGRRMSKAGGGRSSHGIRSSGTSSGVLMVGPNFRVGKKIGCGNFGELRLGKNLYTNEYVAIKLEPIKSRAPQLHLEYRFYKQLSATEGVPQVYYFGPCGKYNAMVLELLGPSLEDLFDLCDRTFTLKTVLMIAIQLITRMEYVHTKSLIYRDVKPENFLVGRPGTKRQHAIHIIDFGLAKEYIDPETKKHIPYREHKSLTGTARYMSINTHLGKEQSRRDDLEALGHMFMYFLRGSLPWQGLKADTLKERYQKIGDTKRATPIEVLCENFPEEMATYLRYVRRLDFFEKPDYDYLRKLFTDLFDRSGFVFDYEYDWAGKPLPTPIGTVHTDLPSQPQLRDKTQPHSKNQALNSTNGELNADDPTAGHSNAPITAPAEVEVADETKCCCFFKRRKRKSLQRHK

Chain of Casein kinase I isoform alpha (Homo sapiens) (P48729 2-337 limits assumed): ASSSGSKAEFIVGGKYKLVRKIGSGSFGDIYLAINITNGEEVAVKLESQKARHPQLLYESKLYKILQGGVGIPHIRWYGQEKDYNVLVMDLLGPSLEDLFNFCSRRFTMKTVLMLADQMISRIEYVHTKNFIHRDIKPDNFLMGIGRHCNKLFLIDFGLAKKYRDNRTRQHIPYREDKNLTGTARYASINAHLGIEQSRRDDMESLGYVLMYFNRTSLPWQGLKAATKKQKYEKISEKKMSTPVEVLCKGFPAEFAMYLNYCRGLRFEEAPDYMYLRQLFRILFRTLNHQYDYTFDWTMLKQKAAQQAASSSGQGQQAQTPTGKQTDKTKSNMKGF
Chain of Serine/threonine-protein kinase SIK1 (Homo sapiens) (P57059 whole entry): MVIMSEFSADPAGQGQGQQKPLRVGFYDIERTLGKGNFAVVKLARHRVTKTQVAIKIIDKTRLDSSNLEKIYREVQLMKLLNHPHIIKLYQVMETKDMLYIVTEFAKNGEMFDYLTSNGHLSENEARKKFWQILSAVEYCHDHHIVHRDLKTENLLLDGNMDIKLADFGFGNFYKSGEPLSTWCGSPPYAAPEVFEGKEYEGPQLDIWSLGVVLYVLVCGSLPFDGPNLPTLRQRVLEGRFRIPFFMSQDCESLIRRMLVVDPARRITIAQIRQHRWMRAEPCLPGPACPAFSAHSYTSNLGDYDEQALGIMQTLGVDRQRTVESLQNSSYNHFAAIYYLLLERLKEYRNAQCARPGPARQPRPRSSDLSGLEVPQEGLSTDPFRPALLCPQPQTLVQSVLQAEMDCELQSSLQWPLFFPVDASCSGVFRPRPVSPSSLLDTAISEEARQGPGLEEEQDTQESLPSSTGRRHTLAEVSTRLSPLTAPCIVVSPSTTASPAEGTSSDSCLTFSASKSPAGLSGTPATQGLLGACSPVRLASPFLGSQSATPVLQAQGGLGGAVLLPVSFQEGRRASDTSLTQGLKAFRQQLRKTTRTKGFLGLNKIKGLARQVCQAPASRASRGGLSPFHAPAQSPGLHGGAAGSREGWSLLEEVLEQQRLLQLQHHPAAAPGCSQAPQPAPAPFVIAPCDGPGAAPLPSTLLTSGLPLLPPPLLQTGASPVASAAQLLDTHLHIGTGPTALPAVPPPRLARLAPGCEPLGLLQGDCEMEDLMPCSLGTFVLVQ
Chain of Serine/threonine-protein kinase pim-2 (Homo sapiens) (Q9P1W9 whole entry, looked up): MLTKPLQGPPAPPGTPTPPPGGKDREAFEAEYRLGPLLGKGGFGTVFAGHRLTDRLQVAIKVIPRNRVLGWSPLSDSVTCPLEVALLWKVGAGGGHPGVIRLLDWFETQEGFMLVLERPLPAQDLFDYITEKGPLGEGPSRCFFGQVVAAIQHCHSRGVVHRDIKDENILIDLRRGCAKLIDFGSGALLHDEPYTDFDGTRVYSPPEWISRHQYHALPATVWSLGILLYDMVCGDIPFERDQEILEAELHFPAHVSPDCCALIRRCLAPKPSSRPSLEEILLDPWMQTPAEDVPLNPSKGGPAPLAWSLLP
Chain of Casein kinase I isoform gamma-1 (Homo sapiens) (Q9HCP0 whole entry, looked up, canonical isoform): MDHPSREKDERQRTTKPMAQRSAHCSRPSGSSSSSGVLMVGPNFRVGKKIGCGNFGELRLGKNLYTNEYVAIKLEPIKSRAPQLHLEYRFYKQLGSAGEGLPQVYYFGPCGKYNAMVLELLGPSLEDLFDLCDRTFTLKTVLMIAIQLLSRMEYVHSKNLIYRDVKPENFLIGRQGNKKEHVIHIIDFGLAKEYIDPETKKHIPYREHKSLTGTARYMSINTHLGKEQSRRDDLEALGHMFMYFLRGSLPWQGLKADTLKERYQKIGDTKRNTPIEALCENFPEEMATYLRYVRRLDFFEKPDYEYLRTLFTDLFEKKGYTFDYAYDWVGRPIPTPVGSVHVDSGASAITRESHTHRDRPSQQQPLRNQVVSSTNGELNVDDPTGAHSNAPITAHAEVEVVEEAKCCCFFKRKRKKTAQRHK
Chain of Serine/threonine-protein kinase SIK2 (Homo sapiens) (Q9H0K1 whole entry, looked up): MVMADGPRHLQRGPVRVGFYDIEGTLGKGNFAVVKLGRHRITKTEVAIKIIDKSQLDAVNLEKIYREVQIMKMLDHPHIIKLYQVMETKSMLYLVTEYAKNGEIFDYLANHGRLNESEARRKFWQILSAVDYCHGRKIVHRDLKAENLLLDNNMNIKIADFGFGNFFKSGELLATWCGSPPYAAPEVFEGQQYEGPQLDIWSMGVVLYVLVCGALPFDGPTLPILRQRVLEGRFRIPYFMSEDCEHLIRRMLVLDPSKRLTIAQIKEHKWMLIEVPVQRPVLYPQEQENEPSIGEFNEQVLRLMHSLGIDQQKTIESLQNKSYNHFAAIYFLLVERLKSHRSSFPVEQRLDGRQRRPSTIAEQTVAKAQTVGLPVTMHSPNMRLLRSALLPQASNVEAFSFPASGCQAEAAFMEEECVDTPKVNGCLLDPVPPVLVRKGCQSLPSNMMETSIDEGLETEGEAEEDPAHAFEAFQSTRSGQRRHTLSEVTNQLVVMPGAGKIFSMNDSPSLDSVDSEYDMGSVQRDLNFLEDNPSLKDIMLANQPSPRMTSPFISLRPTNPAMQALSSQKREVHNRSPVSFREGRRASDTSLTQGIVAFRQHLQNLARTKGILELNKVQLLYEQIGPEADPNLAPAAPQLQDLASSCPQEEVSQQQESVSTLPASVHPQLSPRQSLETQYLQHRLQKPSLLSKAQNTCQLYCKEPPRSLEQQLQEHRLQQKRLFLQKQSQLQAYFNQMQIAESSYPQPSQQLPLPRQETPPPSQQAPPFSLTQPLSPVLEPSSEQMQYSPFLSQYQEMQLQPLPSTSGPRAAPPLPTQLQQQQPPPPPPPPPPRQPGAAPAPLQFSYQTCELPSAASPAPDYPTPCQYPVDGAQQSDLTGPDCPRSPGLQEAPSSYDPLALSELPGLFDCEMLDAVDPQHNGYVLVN

As usually defined, the inhibition is the drop in the measured response relative to a control, in per cent. Regarding `CC(C)c1ccc2c(c1)NC(=O)/C2=N/Nc1ccc(S(N)(=O)=O)cc1`, the inhibition stood at 1.32% in experiment [1]; 2.03% in experiment [2]; 3.02% in experiment [3]; 0.46% in experiment [4]; 0.35% in [5]; 1.04% in [6]. The inhibition in [7] was 7.02%; in experiment [8], 2.29%; in [9], 2.16%; in [10] it was -1%; in experiment [11], -0.26%; in experiment [12] it was -0.2%. Moreover, the inhibition in experiment [13] was 1.24%; in [14], 0.12%; in [15], 0.46%; in [16] it was 0.06%; in experiment [17], 0.18%; in [18], 0.11%. Besides, the inhibition amounted to 0.56% in [19] and 0.63% in experiment [20].
Take `Nc1nccc(-c2c(-c3ccc(F)cc3)nn3cc(C(F)(F)F)ccc23)n1`: the inhibition in experiment [1] is 0.77%; in [2], 0.74%; in experiment [3], 0.92%; in experiment [4] it was 0.34%; in experiment [5], 0.16%; in experiment [6] it was -0.43%. Moreover, the inhibition is 1.61% in experiment [7]; -1.04% in [8]; -1.57% in [9]; -2.75% in [10]; -0.2% in experiment [11]; 0.37% in [12]. The inhibition in [13] is 1.13%; in [14] it was 0.32%; in experiment [15], -0.24%; in [16], 0.88%; in [17], 10.8%; in experiment [18], 0.74%. Moreover, the inhibition in [19] is 2.65%; in experiment [20], 0.3%.
With `Nc1nccc(-c2c(-c3ccc(F)cc3)ncn2CCCN2CCOCC2)n1`, the inhibition amounted to 1.68% in [1]; 2.11% in [2]; 1.36% in [3]; 1.45% in [4]; 4.08% in [5]; 2.84% in experiment [6]. Further, the inhibition in experiment [7] came out at 6.36%; in experiment [8], 7.84%; in experiment [9], 11.6%; in [10], 0.96%; in experiment [11], 4.85%; in experiment [12], 3.5%. Further, the inhibition was determined as 3.45% in experiment [13]; 2.07% in [14]; 2.83% in experiment [15]; 6.3% in experiment [16]; 27.3% in experiment [17]; 3.45% in experiment [18]. The inhibition in [19] amounted to 5.49%; in experiment [20] it was 2.84%.
With `COC(=O)Nc1nc2cc(Oc3ccc(NC(=O)Nc4cccc(Br)c4)cc3)ccc2[nH]1`, the inhibition is -0.13% in [1]; -0.57% in [2]; 0.5% in experiment [3]; 1.32% in experiment [4]; 1.31% in experiment [5]; 7.8% in experiment [6]. Besides, the inhibition in experiment [7] is 11.9%; in [8] it was -0.32%; in [9] it was 7.96%; in [10] it was -1.34%; in experiment [11] it was 3.82%; in experiment [12], 2.91%. The inhibition was 2.52% in [13]; 2.72% in experiment [14]; 2.43% in experiment [15]; 4.89% in experiment [16]; 9.35% in [17]; 1.77% in [18]. Further, the inhibition in experiment [19] was determined as 2.02%; in [20], 0.89%.
Turning to `CCS(=O)(=O)c1ccc(OC)c(Nc2nccc(N(C)c3ccc4c(C)n[nH]c4c3)n2)c1`, the inhibition in experiment [1] was 0.56%; in [2] it was -0.02%; in experiment [3], 0.25%; in experiment [4], 1.5%; in [5], 1.32%; in [6] it was 3.91%. In addition, the inhibition in [7] is 23.5%; in experiment [8], -0.54%; in experiment [9] it was 7.47%; in experiment [10] it was 2.62%; in experiment [11], 4.2%; in experiment [12], 4.59%. The inhibition in [13] was determined as 5.05%; in experiment [14] it was 1.98%; in experiment [15], 1.88%; in experiment [16], 2.29%; in [17] it was 1.04%; in experiment [18], 4.4%. Moreover, the inhibition amounted to 4.99% in [19] and 3.88% in experiment [20].
As for `[O-][S+]1CCN(Cc2ccc(-c3ccc4ncnc(Nc5ccc(OCc6ccccc6)c(Cl)c5)c4c3)o2)CC1`, the inhibition is 0.25% in experiment [1]; 0.7% in [2]; 1.32% in [3]; 0.67% in [4]; 0.37% in experiment [5]; 0.43% in experiment [6]. Moreover, the inhibition in experiment [7] worked out at 7.59%; in experiment [8] it was 1.44%; in [9], 5.75%; in experiment [10] it was 0.91%; in [11], 2.35%; in [12], 2.58%. For the same compound, the inhibition stood at 2.95% in experiment [13]; 1.24% in experiment [14]; 1.08% in experiment [15]; 1.88% in [16]; 2.94% in experiment [17]; 1.25% in experiment [18]. In addition, the inhibition in [19] came out at 2.34%; in experiment [20], 0.8%.
